The list is not random: actives were taken first. Their share in the collection is about 3.5%.
mHTT-CaM PPI inh: inhibitors of human mutant huntingtin-calmodulin interaction. P42858. AlphaScreen His-mHTT/GST-CaM binding, luminescence. inhibition, % at 15 µM. 190,000 compounds, 3.6% hits. AID 1671202
Pf apPOL inh: Pf-apPOL DNA polymerase inhibition; Recombinant Pf-apPOL, molecular beacon fluorescence, 1.5 h; inhibition, % at 10 µM; 210,000 compounds, 0.25% hits; AID 1794808
Of the large screens only hits and unclear results are named; the others gave an inactive call; ! = a repeat was not active. No stated cut-off is given here; in the data, active means inhibition above about 50%; inactive means the rest.

CCCc1oc2cc(OCC(=O)OC)c(CC)cc2c(=O)c1-c1ccc2c(c1)OCCCO2	none
Cc1ccccc1C(=O)N1CCC(c2ccn3ncc(C(=O)N4CCCCC4)c3c2)CC1	none
CN(C)C(CNC(=O)C1CCN(S(C)(=O)=O)CC1)c1ccccc1Cl (centres undefined)	none
COc1cc(OC)c2c(-c3ccccc3)cc(=O)oc2c1C(CC(=O)N1CCOCC1)c1ccc(N(C)C)cc1 (centres undefined)	mHTT-CaM PPI inh 66
CCOC(=O)Oc1ccc2c(=O)c(-c3ccc(OC)cc3)c(C)oc2c1	none
COc1ccccc1C1CC(c2ccc(Cl)cc2Cl)Nc2nc(N)nn21 (centres undefined)	mHTT-CaM PPI inh 57
COc1ccc(CNc2cccc(F)c2)cc1Br	none
O=C(c1ccc(Cl)c(Cl)c1)N1CCN(c2ccc(F)cc2[N+](=O)[O-])CC1	mHTT-CaM PPI inh 53.2
Nc1ccccc1NCCOc1ccccc1	mHTT-CaM PPI inh 78.6
COc1ccc(C2=NN(C(=O)CN3CCOCC3)C(c3ccc(F)cc3)C2)cc1 (centres undefined)	none
Cc1c(C)c(C)c(S(=O)(=O)NCC(C)(O)c2ccco2)c(C)c1C (centres undefined)	none
N#CC1=C(N)C(C#N)(C#N)C(c2ccccc2)C2CCCC=C12 (centres undefined)	none
CC1(c2ccccc2)CC(C)(C)N(C(=O)C(F)(F)F)c2ccccc21 (centres undefined)	none
O=C(NCc1ccncc1)c1cccnc1N1CCNC(c2ccccc2)C1 (centres undefined)	none
Cc1cccc(N2CCN(C(=O)Cc3ccccc3)C(C)C2=O)c1C (centres undefined)	none
Fc1ccccc1-c1nc(-c2cccc(-c3ccn[nH]3)c2)no1	none
c1ccc(-c2nc(-c3ccco3)[nH]c2-c2ccccc2)cc1	none (no result: mHTT-CaM PPI inh)
COc1ccc(/C=C2\C(C)=C(C#N)c3nc(N)c(C#N)c(C)c32)cc1OC	none
O=C1/C(=C/c2cccc([N+](=O)[O-])c2O)Sc2ccccc21	none
O=C(Nc1ccc2c(c1)OCO2)N1CC2CCCN2c2ccccc21 (centres undefined)	mHTT-CaM PPI inh 81
CCSc1ccccc1C(=O)NCC1(CO)CC1	none
Cc1ccccc1CNC(=O)C1(C)CCCN(S(=O)(=O)c2ccccc2Cl)C1 (centres undefined)	none
O=[N+]([O-])c1cc2c(cc1C1NN=C(c3ccccc3)S1)OCO2 (centres undefined)	mHTT-CaM PPI inh 52
CCC(C(=O)Nc1ccc2c(N3CCOCC3)ncnc2c1)c1ccccc1 (centres undefined)	none
Clc1cccc(C2CC(c3ccc(I)cc3)Nc3ncnn32)c1 (centres undefined)	mHTT-CaM PPI inh 51.0
CC(C)(C)CC(C)(C)c1ccc(OCC(O)C[N+]2(C)CCCC2)cc1 (centres undefined)	none
COc1ccc(Nc2ncc3c(n2)CCN(Cc2cc(OC)c(OC)cc2OC)C3)cc1	none
O=C(CCCSc1ccc(F)cc1)Nc1ccc2c(c1)C(=O)NC2=O	none
CCOc1ccc(C2C3=C(CCCC3=O)NC3=C2C(=O)c2ccccc23)cc1 (centres undefined)	mHTT-CaM PPI inh 74.0
CN(C)CC1CN(C(=O)c2nn(C)c3ccccc23)CC12CCOCC2 (centres undefined)	none
O=C(c1cc(F)ccc1F)N1CCC(CCOCc2ccc(F)cc2)CC1	none
COc1cccc(NC(c2ccccn2)c2ccc3cccnc3c2O)c1 (centres undefined)	mHTT-CaM PPI inh 99.0
COc1ccc(C2NC(CC(C)C)(C(=O)O)C3C(=O)N(Cc4ccccc4)C(=O)C23)c(O)c1 (centres undefined)	none
Cc1nc(-c2ccncc2)nc2c1CC(=O)N2Cc1ccccn1	none
CCn1c(-c2cc(NC(=O)C3CC3)n[nH]2)cc2c(OC)cccc21	mHTT-CaM PPI inh 50.3
O=C(CSc1nc(-c2ccccc2)c(-c2ccccc2)o1)N1CCOCC1	mHTT-CaM PPI inh 56.0!
COc1ccccc1-c1c(C(F)(F)F)oc2cc(OCC=C(C)C)ccc2c1=O	none
CCc1ccc(O)c(N=Cc2cc(C)ccc2O)c1	none
O=S(=O)(c1ccc(F)cc1)N1CCc2[nH]c3ccccc3c2C1	none
O=CC1=C(c2ccccc2)Oc2ccccc2O1	mHTT-CaM PPI inh 51.4
CC1CC(=NNc2cc(Cl)cc(Cl)c2)c2cc(Cl)ccc2S1(=O)=O (centres undefined)	none (no result: mHTT-CaM PPI inh)
O=C(O)c1cc(N2C(=O)C3C4C=CC(C5CC45)C3C2=O)ccc1Cl (centres undefined)	Pf apPOL inh 63
COc1cc(N2Cc3ccccc3C2)ccc1C=O	mHTT-CaM PPI inh 72
O=C(Cn1ccc2c(=O)[nH]ccc21)Nc1ccc(Cl)cc1	none
O=C(O)Cc1c[nH]c2ccc(O)cc12	mHTT-CaM PPI inh 84.8, Pf apPOL inh 95.0!
Cn1c(=O)n(Cc2ccc(F)cc2)c(=O)c2cnc(-c3ccc(Cl)cc3)nc21	none
CC(C)(C)c1cc(CN2CCC(O)CC2)cc(C(C)(C)C)c1O	none
CCCNC(=O)c1cncc(-c2ccc(F)cc2F)c1	Pf apPOL inh 62.2
O=C(Nc1cc(Cl)cc(Cl)c1)c1ccc(F)c(S(=O)(=O)NC2CCCC2)c1	mHTT-CaM PPI inh 54.0
CCOc1ccc(NS(=O)(=O)c2ccc3[nH]c4c(c3c2)CCCCC4)cc1	mHTT-CaM PPI inh 94
COc1cccc(C(NC(=O)c2ccccc2)c2ccc3cccnc3c2O)c1 (centres undefined)	mHTT-CaM PPI inh 100.0
O=C(NC1CC1)C1CN(C(=O)c2ccccc2F)CC1c1ccccc1 (centres undefined)	none
O=[N+]([O-])c1ccc(N2CCCC2)cc1SCc1ccco1	none
CC(C)(C)NC(=O)N1CCC(CNC(=O)Cc2ccccc2Cl)CC1	none
COc1cc(-c2nc3ccccn3c2N=Cc2cc([N+](=O)[O-])cc([N+](=O)[O-])c2O)ccc1O	none
COc1cccc(-c2ccc3nc(C(=O)NCc4ccncc4)cn3c2)c1	mHTT-CaM PPI inh 52.2
O=S(=O)(C1CC1)N1CCCC2(C1)Nc1ccccc1NC2=NC1CCCC1 (centres undefined)	none
CC(NC(=O)CN1C(=O)NC2(CCCCC2)C1=O)c1ccccc1 (centres undefined)	none
CCn1cc(CN2CCC(C(=O)NCc3cccc(Cl)c3)CC2)c2cc(OC)ccc21	mHTT-CaM PPI inh 90.0
CC(C)(C)CC(C)(C)c1ccc(OCC(O)CN2CCCC2)cc1 (centres undefined)	mHTT-CaM PPI inh 100
O=C(NCc1ccco1)c1ccc(NC(=O)N2CC3CCCN3c3ccccc32)cc1 (centres undefined)	none
Cc1nccn1CCNC(=O)C(=O)Nc1ccccc1F	none
COc1ccc(NC(=O)C2CC(c3cc(OC)c(OC)c(OC)c3)=NO2)cc1OC (centres undefined)	none
COc1ccc(C2=NN(C(=O)CN(C)C(C)=O)C(c3ccc(C)cc3)C2)cc1 (centres undefined)	none
Cn1ccc2c(N3CCOCC3)cc3c(c21)C1CCC3C1 (centres undefined)	none
N#CCCON=Cc1ccco1	none (no result: mHTT-CaM PPI inh)
COc1ccc(NC(NC(=O)c2ccc([N+](=O)[O-])cc2)C(Cl)(Cl)Cl)cc1 (centres undefined)	mHTT-CaM PPI inh 53
Cc1cc(Sc2ncnc(N)c2[N+](=O)[O-])nc(C)n1	none
COc1ccc(C(O)CN2CCN(c3cccc(OC)c3)CC2)cc1 (centres undefined)	none
N#Cc1ccccc1NC(=O)c1ccc(C(=O)Nc2ccccc2C#N)s1	none
Cc1ccccc1CNC(=O)C1CCc2sc(C(=O)N(C)C)cc2C1 (centres undefined)	none
C=CCSc1nnc(-c2ccccc2N)c(=O)[nH]1	mHTT-CaM PPI inh 99.1!
Cc1cc(C)c(-c2noc(C)n2)c(NC(=O)c2ccc(F)cc2F)n1	none
CC(=O)N1CCN(CC(=O)N2N=C(c3ccccc3)CC2c2ccc(C)cc2)CC1 (centres undefined)	mHTT-CaM PPI inh 63.5

Compound activity from PubChem.
